This passage reports composite z-score and z-score results from PubChem BioAssay.

Each structure is given as a SMILES string. Activity calls are given as the source filed them. Unless noted, how the calls were made is not given here.

A short description of test [1]: anti-His antibody binders, primary screen, artefact control for SMM control protein annotation, biochemical, small-molecule microarray, 635 nm fluorescence (AID 1128).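 Further: score merges feature fluorescence with signal-to-noise for each printed compound spot.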 To be noted: anti-His Alexa647 antibody binding, higher = more signal.
Test [2] relates to Human papillomavirus type 1a E7 protein (residues 1-88). Description: HPV1a E7 small-molecule binders, primary screen, biochemical, small-molecule microarray, residues 1-88, 635 nm (AID 1129). Particulars: small-molecule microarray binding, fluorescence 635 nm; higher = more signal.
The target in test [3] is Focal adhesion kinase 1 (Homo sapiens) (UniProt Q05397). Description: small-molecule microarray binders of FAK, primary screen, biochemical, 635/667 nm fluorescence, BSA, DTT (AID 1130).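 Further: composite of spot emission at 667 nm and signal to noise over triplicate slides.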 Particulars: PTK2 binding, 635 nm fluorescence, higher = more signal.
In test [4] the test system is Fibrinogen (Alexa647-labelled). In words: fibrinogen binders on compound microarrays, profiling panel, artefact control for SMM control-protein annotation, biochemical, small-molecule microarray, 635/667 nm fluorescence (AID 1131).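 Further: z-score merges 667 nm fluorescence with per-spot signal-to-noise over triplicate slides.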 Particulars: fibrinogen-A647 binding fluorescence, higher = more signal.
For test [5], the target named is Follistatin (Homo sapiens) (UniProt P19883). In words: follistatin binders on small-molecule microarrays, primary screen, biochemical, small-molecule microarray, 635/667 nm fluorescence (AID 1132). To be noted: FST binding, 635 nm fluorescence, higher = more signal.
The target in test [6] is Fibroblast growth factor 2 (Homo sapiens) (UniProt P09038). In words: FGF2 binders on small-molecule microarrays, primary screen, biochemical, small-molecule microarray, 635/667 nm fluorescence (AID 1133). To be noted: small-molecule microarray binding, FGF2, fluorescence 635/667; higher = more signal.
A short description of test [7]: mitochondrial membrane potential change in A549 cells, profiling panel, cell-based, JC-1 fluorescence, basal, 24 h, 100 nL (AID 1138).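 Further: A549 lung adenocarcinoma cells under basal conditions with no added stimulus; test concentration not given here.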 To be noted: higher = more signal.
Another test deals with Lefty1. Description: Lefty1 binders on small-molecule microarrays, primary screen, biochemical, small-molecule microarray, 635/667 nm fluorescence (AID 1139). To be noted: small-molecule microarray binding, fluorescence 635/667; higher = more signal.
The test system of test [8] is wheat germ agglutinin (Triticum aestivum), Alexa647-labelled. In words: wheat germ agglutinin binders on compound microarrays, profiling panel, artefact control for SMM control-protein annotation, biochemical, small-molecule microarray, 635/667 nm fluorescence (AID 1140).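 Further: score merges 667 nm feature emission with signal to noise over triplicate slides.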 To be noted: WGA-A647 binding, 635 nm fluorescence, higher = more signal.
The target of test [9] is Luciferin 4-monooxygenase (Photinus pyralis) (UniProt P08659). In words: firefly luciferase enzyme inhibitors, primary screen, biochemical, luminescence, purified enzyme, 2006 set (AID 1141).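 Further: cell-free assay with purified firefly luciferase at 100 ng per well in PBS; test concentration not given here.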 Particulars: SteadyGlo luminescence, 30 min, higher = more signal, called active from +8 up or from −8 down.
Test [10] has as its system Wnt5a (protein binding on small-molecule microarray). In words: Wnt5a binders on small-molecule microarray, primary screen, biophysical, 635/667 nm fluorescence (AID 1142).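 Further: fluorescence read at 667 nm with signal to noise per printed feature.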 To be noted: 635 nm fluorescence, higher = more signal.
The nature of test [11]: cell viability in Huh7 cells, primary screen, cytotoxicity control for HCV replication inhibitor project, CellTiter-Glo luminescence, basal, 48 h (AID 1143).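 Further: Huh7 hepatoma cells carrying a hepatitis C replication reporter with no stimulus; test concentration not given here.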 To be noted: Huh7 HCV replicon, higher = more signal, called active from +8 up or from −8 down. For orientation: ATP-based viability assays read luminescence as a measure of living cells.
Test [12] in a line: P. aeruginosa biofilm formation inhibitors, primary screen, PAO1 strain, BacTiter-Glo luminescence, LB-PBS (AID 1144). To be noted: 12 h, higher = more signal.
The nature of test [13]: CREB reporter modulators without forskolin, primary screen, cell-based, PC12, CRE-LacZ reporter, unstimulated (AID 1145). Particulars: no forskolin, luminescence, 4.5 h, higher = more signal, called active from +8 up or from −8 down.
A short description of test [14]: CREB reporter modulators under forskolin, primary screen, cell-based, PC12, CRE-LacZ reporter, forskolin-stimulated (AID 1146).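 Further: PC12 cells with 6xCRE LacZ reporter stimulated by forskolin 10 µM; beta-galactosidase reporter signal reflecting CREB driven transcription.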 To be noted: luminescence, 4.5 h, higher = more signal, called active from +8 up or from −8 down.
For test [15], the target named is Streptavidin (Streptomyces avidinii) (UniProt P22629). Description: streptavidin binders on small-molecule microarray, primary screen, artefact control for SMM compound annotation, biophysical, 635/667 nm fluorescence (AID 1147).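 Further: signal reflects streptavidin binding to arrayed compounds as a control protein.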 To be noted: streptavidin binding, higher = more signal.
Test [16] in a line: small-molecule binders of probe aInhba, primary screen, biochemical, small-molecule microarray, 635/667 nm fluorescence (AID 1148).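 Further: score merges 667nm spot fluorescence with signal-to-noise for antibody binding to printed compounds.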 Particulars: higher = more signal.
Test [17] has as its target Torsin-1A (Homo sapiens) (UniProt O14656). In words: torsin A binders from cell lysate, primary screen, small-molecule microarray, wild-type, 635/667 nm (AID 1149). Particulars: COS7 hTOR1A-WT lysate, 635 nm fluorescence, higher = more signal.
For test [18] the target is unchanged. Description: small-molecule binders of mutant TOR1A in lysate, primary screen, cell lysate, small-molecule microarray, COS7 lysate, 635/667 nm fluorescence (AID 1150).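 Further: score pools 667 nm emission and signal to noise measuring lysate protein binding.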 Particulars: COS7 hTOR1A mutant lysate, 635 nm fluorescence, higher = more signal.
Test [19] has as its system Sonic hedgehog protein (Shh). In words: small-molecule binders of Shh protein, primary screen, biochemical, small-molecule microarray, 635/667 nm fluorescence (AID 1151).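 Further: Shh protein binding to compounds spotted on small-molecule microarray slides; score combines spot fluorescence intensity with signal-to-noise across triplicate slides.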 To be noted: small-molecule microarray binding, 635 nm fluorescence; higher = more signal.

Sequence of Focal adhesion kinase 1 (Homo sapiens) (Q05397 whole entry, looked up): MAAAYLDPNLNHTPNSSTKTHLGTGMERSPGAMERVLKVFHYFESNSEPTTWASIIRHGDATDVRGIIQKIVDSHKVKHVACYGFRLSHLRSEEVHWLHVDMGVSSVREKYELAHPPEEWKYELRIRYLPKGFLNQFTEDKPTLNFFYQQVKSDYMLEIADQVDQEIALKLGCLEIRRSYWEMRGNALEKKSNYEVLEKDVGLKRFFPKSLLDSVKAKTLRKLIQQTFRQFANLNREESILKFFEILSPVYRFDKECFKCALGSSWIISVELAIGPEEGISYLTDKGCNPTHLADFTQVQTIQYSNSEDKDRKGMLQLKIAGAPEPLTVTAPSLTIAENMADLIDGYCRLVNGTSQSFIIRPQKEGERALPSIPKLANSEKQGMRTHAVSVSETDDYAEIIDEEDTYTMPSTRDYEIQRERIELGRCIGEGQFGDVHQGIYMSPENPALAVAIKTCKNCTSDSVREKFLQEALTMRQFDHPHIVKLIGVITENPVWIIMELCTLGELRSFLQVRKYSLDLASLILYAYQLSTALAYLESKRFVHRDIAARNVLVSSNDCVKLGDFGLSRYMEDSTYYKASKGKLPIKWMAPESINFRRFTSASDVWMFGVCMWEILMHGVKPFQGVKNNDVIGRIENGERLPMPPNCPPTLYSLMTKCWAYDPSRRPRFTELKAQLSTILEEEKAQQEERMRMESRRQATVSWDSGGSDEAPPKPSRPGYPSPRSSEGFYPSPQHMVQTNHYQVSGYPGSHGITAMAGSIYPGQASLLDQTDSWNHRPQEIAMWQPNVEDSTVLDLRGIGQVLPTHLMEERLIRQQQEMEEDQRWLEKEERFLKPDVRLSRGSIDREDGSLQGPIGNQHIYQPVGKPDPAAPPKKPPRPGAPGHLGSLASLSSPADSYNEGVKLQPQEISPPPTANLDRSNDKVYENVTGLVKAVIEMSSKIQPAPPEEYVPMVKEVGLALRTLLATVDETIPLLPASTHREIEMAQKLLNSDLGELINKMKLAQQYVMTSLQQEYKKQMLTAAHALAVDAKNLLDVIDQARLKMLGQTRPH
Sequence of Torsin-1A (Homo sapiens) (O14656 whole entry, looked up): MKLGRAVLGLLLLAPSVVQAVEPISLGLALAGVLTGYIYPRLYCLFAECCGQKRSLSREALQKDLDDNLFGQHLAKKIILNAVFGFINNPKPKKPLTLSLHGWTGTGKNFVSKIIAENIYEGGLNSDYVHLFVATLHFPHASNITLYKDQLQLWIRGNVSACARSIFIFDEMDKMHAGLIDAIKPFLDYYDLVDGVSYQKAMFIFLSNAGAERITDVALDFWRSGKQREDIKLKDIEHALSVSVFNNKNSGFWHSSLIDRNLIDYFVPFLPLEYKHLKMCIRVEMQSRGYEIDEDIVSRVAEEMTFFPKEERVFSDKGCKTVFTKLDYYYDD
Sequence of Luciferin 4-monooxygenase (Photinus pyralis) (P08659 whole entry, looked up): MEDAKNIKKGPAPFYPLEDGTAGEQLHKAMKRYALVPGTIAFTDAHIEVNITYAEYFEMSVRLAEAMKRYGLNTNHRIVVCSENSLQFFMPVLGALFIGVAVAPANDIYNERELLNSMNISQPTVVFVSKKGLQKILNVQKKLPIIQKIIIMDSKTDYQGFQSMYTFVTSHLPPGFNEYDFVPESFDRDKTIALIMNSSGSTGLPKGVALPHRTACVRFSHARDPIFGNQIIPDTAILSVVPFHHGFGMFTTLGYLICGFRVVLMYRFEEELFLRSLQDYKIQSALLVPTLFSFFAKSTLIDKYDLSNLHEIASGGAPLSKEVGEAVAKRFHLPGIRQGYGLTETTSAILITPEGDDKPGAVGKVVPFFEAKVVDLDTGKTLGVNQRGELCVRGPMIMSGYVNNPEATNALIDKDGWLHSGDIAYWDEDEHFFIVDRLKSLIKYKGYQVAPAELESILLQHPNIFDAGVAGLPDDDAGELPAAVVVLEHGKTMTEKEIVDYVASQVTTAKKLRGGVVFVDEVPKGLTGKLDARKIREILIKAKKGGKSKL
Sequence of Fibroblast growth factor 2 (Homo sapiens) (P09038 whole entry, looked up): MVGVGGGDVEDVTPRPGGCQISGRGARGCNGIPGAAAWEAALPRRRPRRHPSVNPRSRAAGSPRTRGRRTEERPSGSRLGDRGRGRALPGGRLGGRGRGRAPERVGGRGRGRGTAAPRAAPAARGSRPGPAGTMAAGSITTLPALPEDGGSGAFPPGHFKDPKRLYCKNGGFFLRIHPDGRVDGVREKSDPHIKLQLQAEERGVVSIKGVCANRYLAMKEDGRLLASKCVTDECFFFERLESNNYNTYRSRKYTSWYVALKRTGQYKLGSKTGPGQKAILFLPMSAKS
Sequence of Streptavidin (Streptomyces avidinii) (P22629 whole entry, looked up): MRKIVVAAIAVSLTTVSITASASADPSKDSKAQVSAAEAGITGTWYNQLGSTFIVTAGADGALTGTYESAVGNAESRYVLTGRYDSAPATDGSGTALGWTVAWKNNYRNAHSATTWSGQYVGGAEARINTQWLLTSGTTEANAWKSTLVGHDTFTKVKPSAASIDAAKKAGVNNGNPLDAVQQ
Sequence of Follistatin (Homo sapiens) (P19883 whole entry, looked up): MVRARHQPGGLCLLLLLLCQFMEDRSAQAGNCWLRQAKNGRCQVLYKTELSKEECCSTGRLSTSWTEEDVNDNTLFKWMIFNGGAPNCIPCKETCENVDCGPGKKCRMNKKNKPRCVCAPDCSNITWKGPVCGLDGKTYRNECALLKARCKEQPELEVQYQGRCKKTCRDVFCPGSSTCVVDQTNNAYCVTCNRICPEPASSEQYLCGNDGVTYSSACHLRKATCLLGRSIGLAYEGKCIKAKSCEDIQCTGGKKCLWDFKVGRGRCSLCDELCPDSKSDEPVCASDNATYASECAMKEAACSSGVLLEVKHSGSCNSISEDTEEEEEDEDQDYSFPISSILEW

Take `COc1cccc([C@H]2Oc3ccc(OC)cc3C(=NO[C@H](C)c3cn([C@H](CO)Cc4ccccc4)nn3)[C@@H]2O)c1`: the composite z-score in test [1] is 0.533; in test [2], -0.323; in [3], -0.181; in [4] it was -0.095; in test [5], -0.0053; in [6], 0.185. Moreover, the composite z-score was 0.0027 in the test on Lefty1; -0.124 in [8]; -0.0943 in test [10]; -0.706 in test [15]; -0.104 in test [16]; -0.0667 in the test with Torsin-1A (Homo sapiens) [17]. The composite z-score in the test with Torsin-1A (Homo sapiens) [18] worked out at 1.44; in test [19], 0.326. The z-score in test [7] is -0.685; in [9] it was 0.417 (inactive); in test [11], 0.474 (inactive); in test [12], 0.829 (inactive); in test [13], 3.87 (inactive); in test [14], -0.345 (inactive).
As to `CC(C)=CCCC(C)=CCON=C1C[C@@H](O)[C@@H](O)[C@@H]2[C@@H]3C(=O)N(C(C)(C)C)C(=O)[C@@H]3CC[C@@H]12`, the composite z-score in test [1] was 0.696; in test [2], 0.494; in test [3], 0.057; in test [4], -0.0293; in [5], 0.307; in test [6] it was 0.247. Further, the composite z-score in the test with Lefty1 was 0.351; in [8] it was 0.269; in [10], -0.0529; in [15] it was -0.125; in [16], -0.293; in the test with Torsin-1A (Homo sapiens) [17], 0.244. The composite z-score in the test with Torsin-1A (Homo sapiens) [18] was 0.764; in [19], 0.711. Further, the z-score in test [7] is -0.872; in [9], 0.421 (inactive); in test [11], -0.813 (inactive); in test [12], -0.408 (inactive); in test [13], 1.6 (inactive); in [14], 0.585 (inactive).
Take `O=C(C=Cc1ccc2c(c1)OCO2)c1ccc(F)cc1`: the composite z-score in test [1] was 0.877; in test [2], -0.575; in test [3], -0.174; in test [4], 0.0796; in test [5], 0.853; in [6], 1.31. The composite z-score in the test on Lefty1 is 1.21; in test [8], -0.177; in [10], 0.239; in test [15] it was 1.32; in test [16], 0.259; with Torsin-1A (Homo sapiens) [17], 0.245. The results for the composite z-score (in the test with Torsin-1A (Homo sapiens) [18]; in [19]) were -0.397 and 2.05, respectively. In addition, the z-score in test [7] was -0.0292; in test [9], -6.89 (inactive); in [11], -1.25 (inactive); in test [12], 0.583 (inactive); in test [13], 1.28 (inactive); in test [14], 0.362 (inactive).
With `COC(=O)CC=C[C@@H](C)[C@@H](C=NO[C@@H]1O[C@H](COC(C)=O)[C@@H](OC(C)=O)[C@H](OC(C)=O)[C@H]1OC(C)=O)OC`, the composite z-score in test [1] was 0.662; in test [2] it was 0.036; in [3] it was 0.107; in [4] it was -0.0528; in [5], -0.186; in test [6] it was -0.347. The composite z-score with Lefty1 was -0.268; in test [8] it was -0.421; in test [10] it was 0.359; in [15], -0.769; in test [16] it was -0.165; with Torsin-1A (Homo sapiens) [17] it was 0.698. The composite z-score was determined as 0.32 with Torsin-1A (Homo sapiens) [18] and 0.0568 in test [19]. Further, the z-score in test [7] is -0.361; in test [9] it was 0.86 (inactive); in test [11], 0.36 (inactive); in test [12] it was -0.743 (inactive); in test [13], 0.834 (inactive); in test [14], 0.0774 (inactive).
Regarding `C=CC1=C[C@H](O)[C@@H]2O[C@@H]2C12OCCCO2`, the composite z-score in test [1] was 0.837; in test [2] it was 0.661; in test [3], 0.172; in test [4], 0.429; in test [5], -0.285; in test [6], 0.151. Moreover, the composite z-score in the test with Lefty1 was 0.0863; in test [8] it was -0.159; in test [10] it was 0.398; in test [15], 0.281; in [16], -0.0695; with Torsin-1A (Homo sapiens) [17], 0.468. In addition, the composite z-score with Torsin-1A (Homo sapiens) [18] was 0.752; in test [19] it was -0.262. For the same compound, the z-score in [7] is -0.722; in test [9], 0.571 (inactive); in test [11], 0.17 (inactive); in test [12], 0.658 (inactive); in test [13] it was -0.0732 (inactive); in test [14] it was 0.197 (inactive).
